In PubChem BioAssay (NCI) one finds growth data, which are given here for nine molecules.

The panel holds about 83,000 compounds, 20% with a hit somewhere; the sample as a whole holds those more often.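 Treatment: one concentration, 48 hours, 96-well format. Scoring: percent growth, with anything below 10 considered active.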 A number with no mark means an inactive call. The source made the active and inactive calls.

Assay in all cases: NCI-60 one-dose screen, 48 h (100 = growth as untreated, 0 = no growth, -100 = all killed)
One experiment deals with SK-MEL-2 melanoma. Particulars: 10 µM unless noted.
Another experiment has as its system SN12C renal. Particulars: 10 µM unless noted.
A further experiment deals with UO-31 renal. Particulars: 10 µM unless noted.
In another experiment the test system is TK-10 renal. To be noted: 10 µM unless noted.
The next experiment relates to ACHN renal. To be noted: 10 µM unless noted.
In a further experiment the test system is CAKI-1 renal. Particulars: 10 µM unless noted.
A further experiment has as its system A498 renal. Particulars: 10 µM unless noted.
The subject of a further experiment is CCRF-CEM leukemia. Particulars: 10 µM unless noted.
The test system of a further experiment is MOLT-4 leukemia. To be noted: 10 µM unless noted.
For another experiment, the system named is SR leukemia. Particulars: 10 µM unless noted.
Another experiment deals with RPMI-8226 leukemia. Particulars: 10 µM unless noted.
Another experiment has as its system OVCAR-8 ovarian. Particulars: 10 µM unless noted.
The test system of the next experiment is OVCAR-5 ovarian. To be noted: 10 µM unless noted.
The next experiment concerns OVCAR-4 ovarian. To be noted: 10 µM unless noted.
The subject of a further experiment is SK-OV-3 ovarian. To be noted: 10 µM unless noted.
A further experiment concerns OVCAR-3 ovarian. To be noted: 10 µM unless noted.
In a further experiment the test system is HS 578T breast. Particulars: 10 µM.
The subject of the next experiment is NCI/ADR-RES ovarian. Particulars: 10 µM unless noted.
The test system of the next experiment is IGROV1 ovarian. Particulars: 10 µM unless noted.

As for `O=C1C(Cl)=C(N/N=c2/[nH][nH]/c(=N/NC3=C(Cl)C(=O)c4ccccc4C3=O)c3ccccc23)C(=O)c2ccccc21`, the growth with SK-MEL-2 melanoma was 96.4%; in the experiment on SN12C renal, 56.4%; with UO-31 renal, 54.7%; in the experiment with TK-10 renal it was 130%; with ACHN renal it was 61.9%; with CAKI-1 renal it was 104%. The growth in the experiment on A498 renal is 57%; in the experiment on CCRF-CEM leukemia, 16.5%; in the experiment on MOLT-4 leukemia, 11.4%; with SR leukemia, 19.7%; in the experiment on RPMI-8226 leukemia, 33.8%; in the experiment on OVCAR-8 ovarian it was 78.1%. Also, the growth was 119% in the experiment with OVCAR-5 ovarian; 78.5% in the experiment on OVCAR-4 ovarian; 73.6% with SK-OV-3 ovarian; 66.2% in the experiment on OVCAR-3 ovarian; 37.4% in the experiment on HS 578T breast; 66.1% in the experiment with NCI/ADR-RES ovarian.

`Brc1ccccc1Cn1c(-c2cncs2)nc2ccccc21`: the growth was 95.4% in the experiment with SK-MEL-2 melanoma; 85.1% in the experiment with SN12C renal; 44.9% in the experiment on UO-31 renal; 82.6% with TK-10 renal; 72.8% with ACHN renal; 74.4% with CAKI-1 renal. Moreover, the growth in the experiment with A498 renal is 71.6%; in the experiment with CCRF-CEM leukemia it was 78%; in the experiment with MOLT-4 leukemia it was 77.6%; in the experiment with RPMI-8226 leukemia, 43.3%; in the experiment on OVCAR-8 ovarian, 79.2%; with OVCAR-5 ovarian it was 70.8%. Moreover, the growth was 72.4% with OVCAR-4 ovarian; 92.2% in the experiment with SK-OV-3 ovarian; 86.9% with IGROV1 ovarian; 86.6% in the experiment with OVCAR-3 ovarian; 69.5% with HS 578T breast; 83.5% in the experiment with NCI/ADR-RES ovarian.

For `O=C(Oc1c(Cl)c(Cl)c(Cl)c(Cl)c1Cl)C1CCCN1C(=O)OCc1ccccc1` (stereo not given), the growth in the experiment on SK-MEL-2 melanoma is 69.9%; in the experiment on SN12C renal, 60%; with UO-31 renal, 56.1%; in the experiment with TK-10 renal, 67.3%; in the experiment with ACHN renal it was 17%; with CAKI-1 renal it was 90.4%. Moreover, the growth in the experiment with A498 renal is 12.3%; in the experiment with CCRF-CEM leukemia, 10.8%; with MOLT-4 leukemia it was 15.5%; in the experiment on SR leukemia, 30.1%; with RPMI-8226 leukemia, 6.32% (active); in the experiment with OVCAR-8 ovarian, 34.7%. Also, the growth is 51% with OVCAR-4 ovarian; 46.4% in the experiment with SK-OV-3 ovarian; 37.3% with IGROV1 ovarian; 79.1% in the experiment with OVCAR-3 ovarian; 73.2% in the experiment with HS 578T breast; 27.6% in the experiment on NCI/ADR-RES ovarian.

With `Oc1ccc(Cl)cc1-c1cc(-c2ccccc2Cl)[nH]n1`, the growth in the experiment on SK-MEL-2 melanoma was 77.5%; with SN12C renal it was 69.5%; with UO-31 renal it was 38.6%; in the experiment on TK-10 renal, 86.8%; in the experiment on ACHN renal, 59%; in the experiment with CAKI-1 renal, 75.9%. Also, the growth was 96.1% in the experiment on A498 renal; 28.5% in the experiment with MOLT-4 leukemia; 41.9% in the experiment on SR leukemia; 42.3% in the experiment on RPMI-8226 leukemia; 71.1% in the experiment with OVCAR-8 ovarian; 87.9% in the experiment on OVCAR-5 ovarian. Further, the growth in the experiment on OVCAR-4 ovarian was 13.3%; in the experiment with SK-OV-3 ovarian, 76.9%; in the experiment with IGROV1 ovarian it was 34.2%; in the experiment on OVCAR-3 ovarian it was 21.2%.

On to `CCCCCCCCCCCCCC(=S)NCCCC[C@H](NC(=O)OCc1ccccc1)C(=O)Nc1ccccc1`, for which the growth was 40.5% in the experiment on SK-MEL-2 melanoma; 27.3% with SN12C renal; 28.6% in the experiment on UO-31 renal; 44.2% in the experiment with TK-10 renal; 24.6% in the experiment on ACHN renal; 34.5% in the experiment on CAKI-1 renal. Moreover, the growth with A498 renal is 55.4%; with CCRF-CEM leukemia, 27.3%; in the experiment with MOLT-4 leukemia, 21.6%; in the experiment on RPMI-8226 leukemia, 32%; with OVCAR-8 ovarian it was 40.3%; in the experiment on OVCAR-5 ovarian it was 89.5%. Besides, the growth in the experiment with OVCAR-4 ovarian is 54.6%; in the experiment with SK-OV-3 ovarian it was 78.2%; in the experiment on IGROV1 ovarian, 54%; in the experiment with OVCAR-3 ovarian, 22.1%; with HS 578T breast, 61.1%; in the experiment with NCI/ADR-RES ovarian it was 34.8%.

For the molecule `CC(C)CC(NC(=O)C(CCCN=C(N)N)NC(=O)OCc1ccccc1)C(=O)NC(CNC(=O)/C=C/c1ccccc1)C(C)C` (stereo not given), the growth in the experiment on SK-MEL-2 melanoma is 113%; with SN12C renal, 99.6%; in the experiment on UO-31 renal, 93%; in the experiment on TK-10 renal it was 107%; in the experiment with ACHN renal, 91.9%; in the experiment with CAKI-1 renal it was 90%. Also, the growth in the experiment with A498 renal was 103%; in the experiment with MOLT-4 leukemia, 97.5%; in the experiment on SR leukemia it was 98.3%; in the experiment with RPMI-8226 leukemia, 96%; in the experiment on OVCAR-8 ovarian it was 106%; with OVCAR-5 ovarian, 89.3%. For the same molecule, the growth in the experiment with OVCAR-4 ovarian is 95.8%; in the experiment on SK-OV-3 ovarian, 117%; in the experiment with IGROV1 ovarian, 88.3%; in the experiment with OVCAR-3 ovarian it was 105%.

For the molecule `CCOP(=O)(O)OP(=O)(O)OCC`, the growth in the experiment on SK-MEL-2 melanoma is 128%; with SN12C renal, 105%; with UO-31 renal it was 91.9%; in the experiment on TK-10 renal, 103%; in the experiment with ACHN renal, 97.6%; in the experiment on CAKI-1 renal it was 94.3%. The growth in the experiment on A498 renal was 110%; in the experiment on MOLT-4 leukemia it was 87.1%; in the experiment on SR leukemia, 91.2%; in the experiment with RPMI-8226 leukemia, 95.8%; in the experiment with OVCAR-8 ovarian, 119%; with OVCAR-5 ovarian, 96.9%. In addition, the growth in the experiment on OVCAR-4 ovarian is 105%; in the experiment with SK-OV-3 ovarian it was 97.3%; in the experiment on IGROV1 ovarian, 97.3%; in the experiment with OVCAR-3 ovarian, 105%; in the experiment with NCI/ADR-RES ovarian, 105%.

With `Nc1c(C(=O)Nc2cccc(Cl)c2)sc2ncc(Br)cc12`, the growth in the experiment with SK-MEL-2 melanoma is 89.6%; in the experiment with SN12C renal it was 82%; in the experiment with UO-31 renal, 62.2%; in the experiment with TK-10 renal it was 57.9%; with ACHN renal, 11.4%; in the experiment on CAKI-1 renal it was 90.6%. Besides, the growth in the experiment on A498 renal is 96.5%; with MOLT-4 leukemia it was 87.4%; in the experiment with SR leukemia, 71.7%; in the experiment with RPMI-8226 leukemia it was 71.3%; in the experiment on OVCAR-8 ovarian it was 87.1%; with OVCAR-5 ovarian, 84.1%. Besides, the growth in the experiment on OVCAR-4 ovarian was 9.2% (active); with SK-OV-3 ovarian it was 61%; in the experiment on IGROV1 ovarian, 70%; in the experiment with OVCAR-3 ovarian, 54.5%.

As for `COc1ccc(-c2n[nH]nc2-c2cc(OC)c3c(c2)OCO3)cc1`, the growth in the experiment on SK-MEL-2 melanoma was 6.64% (active); with SN12C renal, 23%; with UO-31 renal, 20.1%; in the experiment with TK-10 renal, 47.7%; in the experiment with ACHN renal it was 29.6%; in the experiment on CAKI-1 renal, -2.7% (active). For the same molecule, the growth was -9.3% (active) in the experiment with A498 renal; -4.86% (active) with CCRF-CEM leukemia; -15.3% (active) with MOLT-4 leukemia; -30.8% (active) with SR leukemia; 9.65% (active) in the experiment with RPMI-8226 leukemia; 6.23% (active) in the experiment with OVCAR-8 ovarian. Also, the growth is 42.7% with OVCAR-5 ovarian; 51.7% in the experiment on OVCAR-4 ovarian; -6.92% (active) with SK-OV-3 ovarian; -14.6% (active) in the experiment with OVCAR-3 ovarian; 15% in the experiment on HS 578T breast; 0.386% (active) with NCI/ADR-RES ovarian.
